Bioassay records as filed in PubChem BioAssay.
CYP2C9 activ = human CYP2C9 activators, primary screen, biochemical, luminescence | hit rate 1.4% among 96,000 | recombinant CYP2C9, luciferin-H conversion; stronger effect = higher value; factor 1 = untreated enzyme, 0 = blocked | Cytochrome P450 2C9 (Homo sapiens), P11712 | activation factor at 5 µM;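 active = activation factor of 2 or more for CYP2C9 at a 5 µM dose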
Target sequence (P11712 whole entry, looked up): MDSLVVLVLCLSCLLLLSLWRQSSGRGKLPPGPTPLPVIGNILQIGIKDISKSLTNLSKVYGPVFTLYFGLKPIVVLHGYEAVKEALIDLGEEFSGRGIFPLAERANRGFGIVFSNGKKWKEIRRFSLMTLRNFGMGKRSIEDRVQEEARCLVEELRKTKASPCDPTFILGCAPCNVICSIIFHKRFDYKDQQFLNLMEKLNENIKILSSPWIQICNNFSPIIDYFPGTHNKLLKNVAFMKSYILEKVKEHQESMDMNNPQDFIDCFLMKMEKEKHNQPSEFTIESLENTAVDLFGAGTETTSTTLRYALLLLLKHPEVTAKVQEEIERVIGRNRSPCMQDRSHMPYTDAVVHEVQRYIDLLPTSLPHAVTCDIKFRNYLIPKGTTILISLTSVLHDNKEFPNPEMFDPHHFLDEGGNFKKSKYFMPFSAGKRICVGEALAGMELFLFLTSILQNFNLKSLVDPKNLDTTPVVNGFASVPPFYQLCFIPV
CYP2C19 activ = human CYP2C19 activators, primary screen, biochemical, luminescence | activation factor at 5 µM | Cytochrome P450 2C19 (Homo sapiens), P33261 | recombinant CYP2C19, luciferin-H EGE luminescence; stronger effect = higher value; 0 = fully inhibited enzyme, 1 = untreated enzyme | 96,000 tested, under 10 active;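 active = activation factor of at least 2 at 5 µM in the primary screen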
EphB4 ephrin blk = EphB4-ephrin-B2 interaction antagonists, primary screen, biochemical, TNYL-RAW peptide probe, fluorescence polarization. Ephrin type-B receptor 4 (Homo sapiens), P54760. EphB4 LBD / TNYL-RAW-Alexa532 peptide. inhibition, % at 7 µM. hit rate 0.15% among 97,000. AID 720, 2007;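 active = inhibition above the screen-wide mean inhibition plus 3 SD, cut at about 15% in these data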
CYP2C19 inh = blockers of cytochrome P450 2C19 activity – biochemical, luminescence, ADME assay, primary screen | P33261 | CYP2C19 Supersomes, luciferin-H EGE luminescence, 30 min | inhibition, % at 5 µM | hit rate 21% among 96,000 | AID 778, 2007;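 active = CYP2C19 inhibition above a set limit at 5 µM in the primary screen, cut at about 50% in these data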
CYP2C9 inh = blockers of cytochrome P450 2C9 activity – biochemical, luminescence, ADME assay, primary screen; P11712; CYP2C9 Supersomes, luciferin-H conversion; inhibition, % at 5 µM; hit rate 20% among 96,000;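 active = blocking of liver enzyme CYP2C9 beyond about 50% at 5 µM, limit read from the data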
Of the large screens only hits and unclear results are named; the others gave an inactive call. Shown are actives, neighbours in structure and some others; about 27% of the full set was active somewhere.

Cc1cc(C(=O)CSc2nnc(-c3cccnc3)n2-c2ccccc2F)c(C)n1CC1CCCO1 (stereo not drawn)	CYP2C19 inh 77.7, CYP2C9 inh 65.2
[O-][n+]1onc2c1CCC1N(O)C(c3ccccc3)CC21O (stereo not drawn)	none
COc1cccc(C=Nc2cccnc2)c1O	none
CC(C)(C)OC(=O)NCCc1nnc(S(=O)(=O)Cc2ccc(Cl)cc2Cl)o1	CYP2C19 inh 77, CYP2C9 inh 80
Cc1cc(C(=O)CSc2nnc(Nc3ccccc3F)s2)c(C)n1CC1CCCO1 (stereo not drawn)	EphB4 ephrin blk 15.5, CYP2C19 inh 53.2, CYP2C9 inh 55.5
CS(=O)(=O)n1nc(OC(=O)c2cccc3ccccc23)cc1N	none
COc1ccc(-c2nc(C(N)=O)c3[nH]c(=O)n(-c4ccccc4OC)c3n2)c(OC)c1	none
Cc1ccc(S(=O)(=O)NCC(=O)N(CC(=O)NC2CCCC2)c2ccc3c(c2)OCCO3)cc1	CYP2C9 inh 61
CCCCCNc1nc(-c2ccccc2)cs1	CYP2C19 inh 76.5, CYP2C9 inh 63.7
O=C(Nc1cccc(Cl)c1)N1CCN2C(=O)c3ccccc3C12c1ccccc1 (stereo not drawn)	CYP2C9 inh 57
COc1ccccc1OCCC(=O)OCC(=O)Nc1ncc(Cl)cc1Cl	CYP2C19 inh 87
COc1cc(C(=O)N2CCN(c3cc(Cl)ccc3Cl)CC2)cc(OC)c1OC	CYP2C9 inh 62.5
c1ccc(C2COC(c3cccs3)=N2)cc1 (stereo not drawn)	CYP2C19 inh 61.5
O=C1CC(c2ccsc2)c2cc3c(cc2N1)OCCO3 (stereo not drawn)	none (no result: EphB4 ephrin blk)
Oc1ccc(-c2nnc(SCC3CCCCC3)o2)cc1	CYP2C9 activ 2.1
CCOc1ccc(OCc2ccc(C(=O)NCc3cccnc3)o2)cc1	none
COc1cccc2[nH]c3c(N4CCN(Cc5ccc6c(c5)OCO6)CC4)ncnc3c12	CYP2C19 inh 94, CYP2C9 inh 85
CCOC(=O)N1CCC(N2CCN(S(=O)(=O)c3ccc(Cl)cc3)CC2)CC1	none
CCn1c(NC(=O)c2ccco2)c(-c2ccccc2Cl)c(=O)c2ccccc21	none
Cc1cc(NC(=O)CSc2nnc(-c3cccs3)n2N)no1	none
O=C(CCS(=O)(=O)c1ccccc1)Nc1nc2c(s1)COc1ccccc1-2	CYP2C19 inh 65.3
Nc1nnc(SCC(=O)NC2CCCCC2)n1-c1ccccc1	none
CC(C)(C)c1ccc(NC(=O)COc2ccc(-n3ccnc3)cc2)cc1	CYP2C19 inh 99, CYP2C9 inh 99
COc1ccc(NC(=O)CNS(=O)(=O)c2ccc3nc(C)sc3c2)c(OC)c1	CYP2C9 inh 51.2
COC(=O)c1ccc(OC)cc1OCC(=O)N1CCN(c2ccc(F)cc2)CC1	CYP2C19 inh 64
Cc1cc(C(=O)CSc2nnnn2-c2ccccc2)c(C)n1CC1CCCO1 (stereo not drawn)	none
Cc1ccc(NC(=O)CSc2nnc(Cc3cccn3C)n2-c2ccc(F)cc2)c(C)c1	CYP2C9 inh 68
COc1ccc(CNC(=O)c2ccc(S(=O)(=O)N3CCCC3)cc2)cc1OC	none
Cc1nn(Cc2cccc(C(=O)NC(C)c3ccc(C(C)(C)C)cc3)c2)c(C)c1[N+](=O)[O-] (stereo not drawn)	CYP2C19 inh 78.2, CYP2C9 inh 86.7
Cc1ccc(CNC(=O)CCCC(=O)O)cc1	none
O=C(Nc1nc2c(s1)CCc1ccccc1-2)c1cccs1	none
CC1CCCC(C)N1CC(C)(C)NS(=O)(=O)c1ccc(Cl)cc1 (stereo not drawn)	CYP2C19 inh 84.3
O=C(COC(=O)c1cccnc1Nc1cccc(C(F)(F)F)c1)NCCN1C(=O)CSC1=O	CYP2C19 inh 63, CYP2C9 inh 97
Cn1cc(S(=O)(=O)N2CCN(c3ccccc3)CC2)c(=O)n(C)c1=O	EphB4 ephrin blk 15.9
O=C(CN(Cc1ccco1)C(=O)c1cccc(Cl)c1)Nc1c(Cl)cc(Cl)cc1Cl	CYP2C19 inh 51, CYP2C9 inh 62
COc1ccc(NC(=O)CSc2nnc(-c3ccccn3)n2N)c(OC)c1	none
CSc1nc2nc3c(cn2n1)C(=O)CC(c1ccccc1)C3 (stereo not drawn)	CYP2C19 inh 51
Cc1cc(C)c2c(-n3cccc3)c(C(=O)NNS(=O)(=O)c3ccccc3)sc2n1	CYP2C9 inh 96.5
CCOC(=O)C1=C(C)N(C)C(C)=C(C(=O)OCC)C1c1cccnc1	CYP2C19 inh 87, CYP2C9 inh 84
Cc1sc(NC(=O)C2CCCO2)c(C(N)=O)c1C (stereo not drawn)	none (no result: CYP2C9 activ, CYP2C19 activ, CYP2C19 inh, CYP2C9 inh)
Cc1nn(-c2ccc(C(=O)O)cc2)c(=O)c2ccccc12	none
CCn1c(COc2cccc(C)c2)nc2ccccc21	none (no result: CYP2C9 activ, CYP2C19 activ, CYP2C19 inh, CYP2C9 inh)
COc1ccc(-c2cc3ccccc3n2CC(O)CNC(CO)(CO)CO)cc1 (stereo not drawn)	none
Cc1cccc(-c2nc(=S)c3c(o2)CCCC3)c1	CYP2C9 activ 2.5
Cc1nnc(SCc2nnc(-c3ccccc3Br)o2)n1-c1ccccc1	CYP2C9 activ 2, CYP2C19 inh 81.7
Cc1cc(C)cc(N(CC(=O)NCc2ccco2)C(=O)CCC(=O)Nc2ccccn2)c1	CYP2C19 inh 61 (no result: EphB4 ephrin blk)
CC1(C)Cc2c(sc(/N=C/N3CCOCC3)c2C#N)C(C)(C)N1	none
CCn1c(COc2ccc(Cl)cc2)nnc1SCc1ccc(C#N)cc1	CYP2C19 inh 76.3, CYP2C9 inh 76.4
Cc1cccc2c1N(CCCOc1ccc(C(C)(C)C)cc1)C(=O)C2=O	none
O=C(NNC(=O)c1ccccc1O)c1ccc(Cl)cc1	none
COc1cc(OC)cc(OCC(O)Cn2ccnc2C)c1 (stereo not drawn)	none
COc1ccccc1N(CCC#N)C(=O)CSc1nc(-c2ccccc2)cn1N	CYP2C19 inh 75
CC1(c2ccncc2)Nc2ccccc2-c2nc3ccccc3n21 (stereo not drawn)	CYP2C19 inh 97, CYP2C9 inh 90
CCOC(=O)C1CCN(S(=O)(=O)c2c(C)n[nH]c2C)CC1	CYP2C19 inh 88, CYP2C9 inh 90
C=CCSc1nnc(-c2cccnc2)o1	none
CCOC(=O)N1CCC(NC(=O)c2oc3c(c2C)-c2[nH]ncc2CC3)CC1	none
O=C(CCn1cccc1)Nc1ccc(F)cc1	CYP2C19 inh 62
O=C(O)CSc1c[nH]c2ccccc12	none
CNC(=O)CSc1nnc(-c2cc(C)cc(C)c2)o1	none
Cc1cc(NC(=O)CSc2nc3c(sc4ccccc43)c(=O)n2CCCN2CCOCC2)n[nH]1	CYP2C19 inh 52.0
COc1ccc(C2N(C(=O)c3ccccc3)CCN2C(=O)c2ccc(C)cc2)cc1 (stereo not drawn)	none
C=CCNC(=O)c1cccn1-c1ccsc1C(=O)OC	none
O=S(=O)(c1ccc(Br)cc1)N1CCN(c2ccc3nnc(-c4ccccc4)n3n2)CC1	CYP2C19 inh 60, CYP2C9 inh 80
